Test results published in PubChem BioAssay AID1069 (NMMLSC, 2008).
Activity calls are given as the source filed them.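 How the source made its calls: active means high combined rank on largest and smallest cell-count-weighted shift across three tests, rank score above 45, floors 50 and 25 (some results past the limit were not filed as active); inactive means the rest.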

Experiment: activators of LNCaP cell differentiation, retest, confirmation, side scatter shift, flow cytometry (AID 1069);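 further: LNCaP human prostate cancer cells in low-serum medium with charcoal-stripped FBS; percent of cells with raised granularity gated so DMSO controls show 10%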
Conditions: 4 d, stronger effect = higher value

Structure (SMILES)	side scatter shift (at 100 µM)	side scatter shift (side scatter shift, at 10 µM) [%]
Cc1ccccc1-c1nc(CN2CCC(C(=O)NCc3cccnc3)CC2)c(C)o1	36.9% (inactive)	1.35
Cc1cc(=O)oc(C)c1C(=O)NCCCN1CCN(c2ccccc2F)CC1	32.8% (inactive)	2.1
COc1ccc(-c2cc(C(=O)NCc3ccc(Cl)cc3)no2)cc1OC	28.5% (inactive)	7.15
COC(=O)c1cc(-c2ccccc2)sc1NC(=O)c1cc(C)on1	70% (inactive)	13.2
c1ccc(CSc2nnc(-c3cccs3)n2Cc2ccco2)cc1	20% (inactive)	6.7
Cc1ccc2c(c1)c1c(n2CC(O)Cn2c(C)nc3ccccc32)/C(=N\O)CCC1 (centres undefined)	18.8% (inactive)	10.1
COc1ccc(OC)c(CNC(=O)CCNC(=O)Cn2ccc3ccccc3c2=O)c1	12.7% (inactive)	7.3
COc1ccc(N2CCN(CCCNC(=O)C3CCCN(S(=O)(=O)c4cnc[nH]4)C3)CC2)cc1 (centres undefined)	32.3% (inactive)	4.05
O=C(NCCCN1CCN(c2cccc(Cl)c2)CC1)C1CCC(=O)N1Cc1ccccc1Cl (centres undefined)	33.3% (inactive)	11.4
CCN1CCN(c2ncc(C(=O)Nc3cc(Cl)c(OC)cc3OC)c3ccccc23)CC1	53.7% (inactive)	19.2
COc1ccc(S(=O)(=O)CCC(=O)O)cc1	16.3% (inactive)	7.3
Nc1ccccc1NC(=O)c1ccccc1N	5.9% (inactive)	2.1
CSc1nc2ccc(Nc3nc(N4CCOCC4)nc(N4CCOCC4)n3)cc2s1	14.6% (inactive)	5.1
Cc1ccc(CNc2nc3ccccc3n3nnnc23)cc1	33.1% (inactive)	7
COc1cccc(-c2cc(C(=O)N3CCCc4ccccc43)no2)c1	22.2% (inactive)	1.8
Cc1oc(-c2ccc(Cl)cc2)nc1CN1CCC(C(=O)NCCCN2CCCC2=O)CC1	11.8% (inactive)	1.8

Structure (SMILES)	side scatter shift (at 100 µM)	side scatter shift (side scatter shift, at 10 µM) [%]
Cc1oc(-c2ccc(Cl)cc2)nc1CN1CCC(C(=O)N2CCc3ccccc3C2)CC1	44.4% (inactive)	17
COC(=O)CN1CCN(C(=O)c2ccc(F)cc2)c2ccccc2C1	12.5% (inactive)	3.1
Cc1ccc(S(=O)(=O)NCCCCC(NC(=O)OC(C)(C)C)C(=O)O)cc1 (centres undefined) (tested in a mixture with another compound)	8.9% (inactive)	5.45
O=S1(=O)C=C(Sc2nc3ccccc3s2)c2ccccc21	7.7% (inactive)	17.9
O=C(Cc1ccc(-n2cccc2)cc1)NCc1cccs1	28.8% (inactive)	13.2
OCc1nc2ccccc2n1CCCOc1ccccc1	6.7% (inactive)	5.1
CN(C)c1ccc(-c2nn3c(-c4ccc(Cl)cc4Cl)nnc3s2)cc1	50% (inactive)	4.15
Cc1oc(-c2ccc(Cl)cc2)nc1CN1CCC(C(=O)NCCCN2CCOCC2)CC1	41.7% (inactive)	27.7
O=C(Cn1cc2c(n1)CCCC2)NCCCN1CCN(c2ccccc2F)CC1	56.4% (active)	4.95
CCS(=O)(=O)N1CCC(C(=O)NCCCN2CCN(c3ccccc3F)CC2)CC1	13.3% (inactive)	12.6
COc1ccc(-c2noc(CCC(=O)NCCCN3CCC(Cc4ccccc4)CC3)n2)cc1	21.7% (inactive)	28.6
CCOC(=O)CSc1nnc(CNC(=O)c2ccccc2OC)n1-c1ccc(OC)cc1	11.3% (inactive)	4.3
Cc1ccccc1OCc1nc(-c2ccc(NC(=O)c3ccc4c(c3)OCO4)cc2)no1	32.3% (inactive)	4.6
Cc1cc(NC(=O)CSc2nnc(C3CC3)n2C)no1	11.6% (inactive)	9.3
CCn1c(=O)cc(SCC(=O)NCCN2CCN(Cc3ccccc3)CC2)c2ccccc21	70.2% (active)	6.85
CCOC(=O)N1CCC(=C2c3ccc(Cl)cc3CCc3cccnc32)CC1	28.6% (inactive)	6.25
